Hits are enriched below; roughly 2.4% of the tested compounds scored in any of these assays.
Pol eta inh-1: blocks human DNA polymerase eta activity | Q9Y253 | recombinant Pol eta, fluorescent DNA replication assay | Potency, µM (top dose mostly 114 µM), hits mostly inhibitors | actives 1.2% (n = 390,000) | AID 588591
Target sequence (Q9Y253 whole entry, looked up): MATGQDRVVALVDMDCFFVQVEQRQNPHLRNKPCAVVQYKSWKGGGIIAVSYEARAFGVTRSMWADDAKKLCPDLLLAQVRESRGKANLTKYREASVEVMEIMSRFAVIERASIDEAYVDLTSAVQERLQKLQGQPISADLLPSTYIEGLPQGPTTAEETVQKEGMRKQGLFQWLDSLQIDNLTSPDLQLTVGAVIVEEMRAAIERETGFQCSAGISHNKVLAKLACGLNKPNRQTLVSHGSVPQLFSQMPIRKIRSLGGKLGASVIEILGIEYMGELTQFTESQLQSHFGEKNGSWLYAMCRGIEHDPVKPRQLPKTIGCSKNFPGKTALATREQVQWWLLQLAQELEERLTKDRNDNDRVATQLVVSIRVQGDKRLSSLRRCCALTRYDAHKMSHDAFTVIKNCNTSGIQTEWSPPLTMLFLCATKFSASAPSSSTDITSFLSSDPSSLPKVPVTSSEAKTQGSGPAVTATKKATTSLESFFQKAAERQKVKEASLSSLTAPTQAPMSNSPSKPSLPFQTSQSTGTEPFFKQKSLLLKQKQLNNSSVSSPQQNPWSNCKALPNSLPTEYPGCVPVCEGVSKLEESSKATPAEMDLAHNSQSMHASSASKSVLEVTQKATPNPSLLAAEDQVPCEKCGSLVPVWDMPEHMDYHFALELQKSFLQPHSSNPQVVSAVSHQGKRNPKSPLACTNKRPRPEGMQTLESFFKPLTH
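Pol eta (10 nM) was preincubated with compounds for 15 min at room temperature, after which fluorescent replication substrate (50 nM final) was added to start the reaction. Fluorescence was read kinetically at 0 and 10 min.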
FEN1 inh-1: inhibitors of human flap endonuclease 1; P39748; Recombinant FEN1 flap cleavage, fluorescence, 15 min; Potency, µM (titrated, usually from 114 µM), most hits filed as inhibitors; actives 0.35% (n = 390,000); AID 588795; further: nearly all actives have a fitted effect of over 65% in size
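FEN1 at 10 nM preincubated with compounds 15 min at room temperature, then flap DNA substrate added at 50 nM final. Signal read at 0 and 15 min; concentration-response fitted with four-parameter Hill equation.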
POLB inh: DNA polymerase beta (human) inhibition | actives 1.3% (n = 340,000) | Pol beta primer extension/strand displacement, fluorescence kinetic | Potency, µM (top dose mostly 114 µM), usual class: inhibitors | P06746
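Curves were derived by four-parameter Hill fits of normalized qHTS data. The kinetic fluorescent primer-extension read was taken at 0 and 10 min after 50 nM substrate, following a 15 min room-temperature preincubation of 10 nM enzyme with compounds.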
POLI inh: DNA polymerase iota (human) inhibition | Q9UNA4 | Pol iota fluorescent replication assay, 10 min | Potency, µM (doses to about 115 µM), usual class: inhibitors | actives 1% (n = 390,000) | AID 588590
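Pol iota at 10 nM preincubated 15 min with compounds at room temperature; reaction started with fluorescent substrate, 50 nM final. Fluorescence read kinetically at 0 and 10 min; buffer-only wells as negative control.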
WRN inhibitor: inhibitors of human WRN helicase. Potency, µM (top dose mostly 114 µM), hits mostly inhibitors. actives 0.46% (n = 360,000). AID 651768. WRN helicase unwinding, fluorescent forked duplex, kinetic; further: nearly all actives have a fitted effect of over 55% in size
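Primary qHTS, 1536-well format. 20 nM WRN + compound, 15 min RT; start with 100 nM forked fluorophore/quencher duplex, 2 mM ATP (final); kinetic read ex 525/em 598 nm.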
Pol kappa inh-1: inhibitors of human DNA polymerase kappa | Potency, µM (titrated, usually from 107 µM), hits mostly inhibitors | actives 0.53% (n = 400,000) | purified Pol kappa, fluorescent DNA synthesis assay, 10 min | AID 588579
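Fluorescent qHTS in 1536-well format: enzyme (10 nM) and compound sat 15 min at room temperature before 50 nM substrate (final) was added. Signal taken at 0 and 10 min; no-enzyme buffer wells were negative controls.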
TbPGK inh: TbPGK inhibition, hit validation | shares compounds with Pol kappa inh-1 | TbPGK coupled GAPDH assay, Kinase-Glo luminescence | Potency, µM (doses to about 57.5 µM), most hits filed as inhibitors | actives 79% (n = 500); further: nearly all actives have a fitted effect of over 65% in size
POLI cherry-pick: Confirm cherry-picked inhibitors of human polymerase iota. shares compounds with Pol kappa inh-1. Pol iota primer extension, TAMRA/BHQ fluorescence. Potency, µM, actives largely listed as inhibitors. actives 77% (n = 1,500). AID 720496
Pol kappa inh-2: confirmation of human DNA polymerase kappa inhibitors. actives 76% (n = 920). shares compounds with Pol eta inh-1. Potency, µM, actives largely listed as inhibitors. purified Pol-kappa, fluorescent strand-displacement substrate
Pol eta inh-2: confirmation of human DNA polymerase eta inhibitors. shares compounds with Pol eta inh-1. Pol eta primer extension, TAMRA/BHQ fluorescence, 10 min. Potency, µM, usual class: inhibitors. actives 64% (n = 2,600)
FEN1 inh-2: confirmation of human FEN1 inhibitors. FEN1 flap cleavage, TAMRA/BHQ2 fluorogenic DNA substrate. Potency, µM, most hits filed as inhibitors. actives 79% (n = 880). shares compounds with FEN1 inh-1; further: nearly all actives have a fitted effect of over 60% in size
A number is an active result; i = inactive; ? = inconclusive; nt = not tested or not shown; [ ] = remark or other dose. The call rests on the fitted dose curve; in most records, active means well fitted curve in the direction sought with a large enough effect; inconclusive means small, poorly fitted or top-dose-only effect, or another doubt; inactive means no such curve, though single readings can be large; an effect the other way counts as inactive or inconclusive.

SMILES	Pol eta inh-1	FEN1 inh-1	POLB inh	POLI inh	WRN inhibitor	Pol kappa inh-1	POLI cherry-pick	Pol eta inh-2	FEN1 inh-2	others
CCC1=NN2C(=N)/C(=C/c3ccc(OS(=O)(=O)c4ccc(C)cc4)c(OC)c3)C(=O)N=C2S1	?	i	?	?	i[11.6 µM]	i	nt	?	nt
CCC1=NN2C(=N)/C(=C\c3ccc(OCc4cc(=O)n5nc(CC)sc5n4)c(OC)c3)C(=O)N=C2S1	8.9µM	50µM	4.5µM	?	i[11.6 µM]	32µM	19	17	38
O=C(O)c1cn(C2CC2)c2cc(N3CCN(S(=O)(=O)c4ccc5c(c4)OCCO5)CC3)c(F)cc2c1=O	79µM	?	i	i	79µM	i	27	nt	43
O=C(O)C1Nc2c(O)cc(Cl)c([N+](=O)[O-])c2C2C=CCC12 (stereo unspecified)	1.3µM	?	0.25µM	?	5µM	1.8µM	15	4.8	24	TbPGK inh=1.5µM
C=Cc1c(C)c2cc3[nH]c(cc4nc(cc5nc(cc1[nH]2)C(C)=C5CCC(=O)O)C(CCC(=O)O)=C4C)c(C)c3C=C	4.5µM	35µM	1.4µM	10µM	35µM	9.5µM	3	2.7	34	TbPGK inh=0.23µM
Cc1cc(C)c2c(c1)NC(C(=O)O)C1CC=CC21 (stereo unspecified)	11µM	45µM	?	13µM	50µM	25µM	27	24	nt	Pol kappa inh-2=6.7
O=C(NCCN1CCOCC1)C1(C(F)(F)F)C/C(=C/CCO)CCCO1 (stereo unspecified)	nt	i	nt	i	nt	i	nt	nt	nt
CC(=O)Nc1sc2c(c1-c1nc3ccccc3s1)CCCNC2	nt	nt	nt	nt	nt	nt	?	nt	34
COc1ccccc1C(=O)N/C(=C/c1ccc(Br)cc1)C(=O)NCC(=O)O	i	i	i	i	i	i	nt	nt	nt
Cc1nnc(NC(=O)CSCc2cc(=O)c3ccccc3[nH]2)s1	50µM	i	?	79µM	nt	i	67	?	nt
Cc1cc[n+](-c2[nH]c(=O)sc2/C=N/N=C(\[O-])c2ccccc2)cc1	?	i	14µM	25µM	?	?	38	27	67
Cc1cccc(C(=O)Nc2ccccc2OCc2cc(=O)n3c(C)csc3n2)c1	i	i	i	i	nt	i	nt	nt	nt
Oc1ccc(/C=N/N=C(c2ccccc2)c2ccccc2)c(O)c1O	3.16µM	?	2.82µM	?	6.7µM	?	10.6	42.6	47.8
CN(c1ccc(Cl)cc1)c1cc(=O)n(C)c2ccccc12	i	?	i	i	i	i	nt	nt	nt
O=C(O)C1OC(Oc2cc3oc(-c4ccccc4)cc(=O)c3c(O)c2O)C(O)C(O)C1O (stereo unspecified)	i	50µM	50µM	10µM	i	79µM	21	nt	34
CN(C)c1ccc(/C=C/c2nc3ccccc3o2)cc1	nt	i	nt	i	nt	i	nt	nt	nt
CCN(CC)C(=O)CC(c1cc(OC)c(OC)c(OC)c1)c1c(OC)cc(OC)c2c(-c3ccccc3)cc(=O)oc12 (stereo unspecified)	40µM	i	40µM	71µM	i[11.6 µM]	79µM	24	60	nt
O=C1C2CC=C(Cl)CC2C(=O)N1CCCCCCN1C(=O)C2CC=C(Cl)CC2C1=O (stereo unspecified)	20µM	i	20µM	17.8µM	?	79.4µM	59.7	30.1	nt
NS(=O)(=O)c1ccc(CCNC(=O)COC(=O)c2ccc([N+](=O)[O-])o2)cc1	?	?	nt	35µM	i	i	84	?	11
CCc1cc2cc3c(cc2nc1SCC(=O)Nc1c[nH]c(=O)[nH]c1=O)OCO3	i	i	i	i	i	i	nt	nt	nt
CCOc1ccc2c(ccc(/C=C/c3cc(C)c4cccnc4c3O)[n+]2C)c1	20µM	8.9µM	nt	?	10µM	?	19	21	12	Pol kappa inh-2=19
CCOC(=O)N1CCN(CC(=O)Nc2nccs2)CC1	i	nt	nt	nt	i	nt	nt	nt	nt
CCC1(c2ccc(OC)cc2)NC(=O)N(C)C1=O (stereo unspecified)	nt	nt	nt	nt	nt	i	nt	nt	nt
COc1cc2nc(Nc3ccc(C)c(C)c3)nc(N)c2cc1OC	?	?	?	i	?	i	nt	nt	nt
O=Cc1[nH]c2ccccc2c1N(C(=O)CCl)c1ccc([N+](=O)[O-])cc1	i	i	i	i	i	i	nt	nt	nt
SMILES	Pol eta inh-1	FEN1 inh-1	POLB inh	POLI inh	WRN inhibitor	Pol kappa inh-1	POLI cherry-pick	Pol eta inh-2	FEN1 inh-2	others
COc1cc(C2c3c([nH]c(=O)[nH]c3=O)Nc3ccc4ccccc4c32)cc(OC)c1OC (stereo unspecified)	79µM	28µM	i	18µM	20µM	25µM	42	60	30
O=C(CCCC[C@@H]1SC[C@H]2NC(=O)N[C@H]12)Nc1ccc(C(=O)O)cc1	nt	nt	nt	nt	nt	i	nt	nt	nt
CC1CCN(CCCNC(=O)c2cc3c(Cl)nc4ccccc4c3s2)CC1	i	?	i	i	i	i	nt	nt	?
CCOc1ccc(S(=O)(=O)Nc2cc(SCC(=O)O)c(O)c3ccccc23)cc1	45µM	?	?	10µM	79µM	i	?	?	67
Cc1c(C(=O)O)sc2nc(/C=C/c3ccccc3OC(F)F)[nH]c(=O)c12	?	?	40µM	?	i[11.6 µM]	i	75	?	nt
Nc1ncnc2oc(-c3ccco3)c(-c3ccco3)c12	39.8µM	35.5µM	6.31µM	?	?	25.1µM	42.3	84.9	60.1
COC(=O)c1cc(O)cc(OC)c1Oc1cc(C)cc(O)c1C(=O)O	3.5µM	50µM	3.2µM	13µM	20µM	11µM	13	12	76	TbPGK inh=1µM
O=[n+]1ccn([O-])c2ccccc21	nt	nt	nt	nt	nt	i[19.4 µM]	nt	nt	nt
CC1C(=O)C(=O)C=CN1C (stereo unspecified)	nt	nt	nt	nt	nt	i[19.4 µM]	nt	nt	nt
Cc1cc2nc(-c3cccc(NC(=O)CSc4ccc(Cl)cc4)c3)oc2cc1C	i	i	i	i	nt	i	nt	nt	nt

Screening results as filed in PubChem.
